In all, about 370,000 compounds went through this assay and about 6,800 (1.8%) were called active. The sample holds actives, similar compounds and a random draw of the others, so the mix is not that of the screen. Unmarked numbers belong to inactive results.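 Rule for the calls: active = activation above a cutoff set at the mean of all screened compounds plus 3 SD (cut at about 10% in these data); inactive = the rest.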

The experiment deals with Nuclear hormone receptor DAF-12 (Heterodera glycines), GAL4 fusion. Briefly: hgDAF-12 GAL4 fusion reporter activation – cell-based, luminescence, HEK293, UAS-luciferase, primary screen (AID 687014).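 Note: 0% = DMSO wells and 100% = sodium butyrate wells.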 Conditions: HEK293 GAL4-hgDAF12 UAS-luciferase reporter, agonist luminescence; at 6.8 µM; active compounds read high; normalized to butyrate control. Background: A reporter such as luciferase makes a cellular process visible.
Regarding `CNc1cncc(-c2ccc(NS(C)(=O)=O)cc2)n1`, the activation was 20.8% (active).

With `COc1cccc(C(=O)Nc2nnc(S(=O)(=O)N3CCOCC3)s2)c1`, the activation was 3.2%.

For `c1ccc2[nH]c(-c3nc4ccccc4[nH]3)nc2c1`, the activation was 11.8% (active).

With `O=C1CC(c2ccc3c(c2)OCO3)N=C2N(CC3CC3)C/C(=C/c3ccccc3)N12` (stereo not given), the activation is -2.7%.

With `O=C(NC(=O)c1ccccc1)Nc1ccccc1O`, the activation is 13.8% (active).

In the case of `Cc1ccccc1N1CCN(CCCN2C(=O)C3CCCCN3C2=O)CC1` (stereo not given), the activation was 2.03%.

Turning to `O=C(O)c1ccc(N/N=C/c2cn(-c3ccccc3)nc2-c2cccs2)cc1`, the activation is 16.3% (active).

Take `CC(C)C(C)NC(=O)COc1ncnc2ccccc12` (stereo not given): the activation was 1.57%.

`O=C(CCc1ccccc1)Nc1ccc(NC(=O)C2CC2)nc1`: the activation was -1.22%.

For `O=C(Nc1ccccc1Cl)/C(Cl)=C(\Cl)S(=O)c1ccccc1` (stereo not given), the activation was -20.1%.

Take `COc1ccccc1N(CC(=O)N/N=C(\C)c1ccccc1O)S(=O)(=O)c1ccc(C)cc1`: the activation was -1.9%.

On to `CCOC(=O)c1nnn(CC(=O)Nc2cccc(F)c2)c1C(=O)OCC`, for which the activation is -0.57%.

In the case of `CCC(C(=O)Nc1c(C)cccc1C)n1c(-c2cc(C)cs2)nc2ccccc21` (stereo not given), the activation was 2.55%.

Consider `CCOc1ccc(/C=N\NC(=O)c2c(C)nc3cc(C)ccn23)cc1`, for which the activation is -0.25%.

On to `COc1ccc(-c2csc(Cc3nc(O)cs3)n2)cc1`, for which the activation is 21.6% (active).

Turning to `O=C(COC(=O)c1ccc(O)cc1O)NNC(=O)c1cccs1`, the activation is 0.57%.

As for `COc1cc(SC)ccc1C(=O)Nc1nc(C)cs1`, the activation was -15.3%.

`CN1OC[C@@H]2CN[C@H](c3ccc(-c4ccccc4)cc3)C[C@@H]21`: the activation was 10.5% (active).

With `CCC(NC(=O)C1C2C=CC3(CN(Cc4ccccc4)C(=O)C13)O2)c1ccccc1` (stereo not given), the activation was -3.86%.

In the case of `O=C(O)Cn1cnc2c(NCc3ccccc3)ncnc21`, the activation is 1.82%.

Consider `Cc1ccc2nc(-c3cccnc3)c(NC3CCCC3)n2c1`, for which the activation is -2.27%.

With `C#CCN([C@H](C(=O)OC)C(C)CC)S(=O)(=O)c1ccccc1Br` (stereo not given in full), the activation was 0.28%.

Take `CC(C)(C)c1ccc(CSc2nnc(-c3cccs3)o2)cc1`: the activation is 5.74%.

For `CC(C)NC(=S)N1CCN(S(C)(=O)=O)CC1`, the activation was 2.81%.

For `COCCN(C(=S)Nc1ccccc1OC)C1CCN(C(C)C)CC1`, the activation was -3%.

As to `C=CCN1C(C(=O)OC)CN(Cc2cn(Cc3ccccc3)nn2)CCS1(=O)=O` (stereo not given), the activation was 0.93%.

With `Nc1ncnc2c1ncn2[C@@H]1O[C@H](C(=O)N[C@@H](CCc2ccccc2)C(=O)N2CCCN(Cc3cccs3)CC2)[C@@H](O)[C@H]1O`, the activation was 1.83%.

With `C/C(CC(=O)NC(C)(C)C)=N\NC(=O)c1ccco1`, the activation is 12.8% (active).

With `COc1ccc(-c2csc(-c3cccs3)n2)cc1OC`, the activation was 14.5% (active).

For `Cc1ccc(-n2c(COc3ccccc3)nnc2SCC(=O)Nc2ccc3c(c2)OCCO3)cc1`, the activation was -0.21%.

For `Cc1csc(NC(=O)CSc2nc(=O)n(CCCN(C)C)c3c2CCC3)n1`, the activation is -0.31%.

Take `Cc1cc(O)cc(O)c1C(=O)Cc1cnn(-c2ccccc2)c1`: the activation was -1.43%.

Take `CC(C)Cn1c(SCC(=O)Nc2ccc(Cl)cc2F)nc(O)cc1=O`: the activation is -0.64%.

Take `O=C(CCl)NC1CCCCN(Cc2cccc(C(F)(F)F)c2)C1=O` (stereo not given): the activation was -7.36%.

Take `COC[C@@H]1CCCN1c1ccc2c(c1)O[C@H](C)CCN(C1CC1)S2(=O)=O`: the activation was 1.95%.

Consider `O=C(Nc1cccc(-n2cnnn2)c1)c1cccnc1`, for which the activation was 0.26%.

As to `O=C(CSc1nnc(COc2ccccc2)n1-c1ccc(Cl)cc1)Nc1ccc2c(c1)OCO2`, the activation was -1.26%.

As for `O=C(CN1C(=O)c2ccccc2S1(=O)=O)N1CCc2ccccc21`, the activation is -10.8%.

Take `CCN(CC)S(=O)(=O)c1ccc(-c2cn3ccc(C)cc3n2)cc1`: the activation is 10.8% (active).

`Cc1cc2c(C)nc(N/N=C/c3ccccc3)nc2o1`: the activation was 4.01%.

For the molecule `CC(=O)c1sc(N/N=C\c2ccc(C)cc2)nc1C`, the activation was 11.2% (active).

As to `CCOc1ccc(OCc2cccc(C(=O)N(CC)CC)c2)cc1`, the activation was 15.3% (active).

On to `CC(C)C(=O)Nc1ccc2c(c1)oc1ccccc12`, for which the activation is 12.2% (active).

`O=C(CCCCCn1c(=O)[nH]c2ccccc2c1=O)NCCc1c[nH]c2ccccc12`: the activation was -0.27%.

Take `COc1ccc(-c2cc(-c3nnc(SCC(=O)Nc4cccc5ccccc45)n3N)[nH]n2)cc1`: the activation is -0.33%.

Consider `CCCN(CCC)C(=O)C1c2ccccc2Oc2ccccc21`, for which the activation was -0.5%.

Turning to `COC(=O)N1Cc2ccnnc2CC1c1ccccc1Br` (stereo not given), the activation is 0.66%.

As to `COc1cccc(CNC(=O)C2CCCN(c3nc4ccccc4o3)C2)c1OC` (stereo not given), the activation was 1.01%.

`CC(=NCC1CCCO1)c1c(O)[nH]c(=O)[nH]c1=O` (stereo not given): the activation was -2.34%.

Consider `O=c1c2ccccc2nc2n1C(CSc1ccc(Cl)cc1)CN2` (stereo not given), for which the activation was -1.24%.

In the case of `Cc1ccc(-n2c(C)cc(C(=O)CSc3nnc4ccccn34)c2C)cc1`, the activation was 11.6% (active).

Consider `S=C(NN=Cc1ccccn1)Nc1ccccn1`, for which the activation is 14.5% (active).

Take `CN(C)c1ccc(NC(=O)NC2CCCCN(Cc3ccc(Cl)cc3)C2=O)cc1` (stereo not given): the activation was -1.5%.

On to `CCOc1ccc(C(=O)Nc2ccc(CN3CCOCC3)cc2)cc1Cl`, for which the activation is -0.68%.

As to `Cc1cccc(CN2CCC(n3nccc3NC(=O)c3ccccc3C)CC2)n1`, the activation is -0.95%.

For the molecule `Clc1ccc(Nc2nc(-c3cccs3)cs2)nc1`, the activation was 19.5% (active).

In the case of `CC(=O)C1=C(C)N(Cc2ccccc2)C(=S)NC1c1cccc(Br)c1` (stereo not given), the activation was -0.58%.

Consider `CONc1nc2nonc2nc1NOC`, for which the activation is -3.04%.

As to `O=C(CNC(=O)c1ccc2ccccc2c1)Nc1ncccc1O`, the activation is 4.2%.

As to `O/N=C(\c1ccc2c(c1)OCCO2)C1CCCCC1`, the activation is -1.1%.

For the molecule `FC(F)(F)c1cccc(-c2nc3ccccc3n2C(c2ccccc2)c2nc3ccccc3[nH]2)c1` (stereo not given), the activation is 10.7% (active).

In the case of `COC(=O)[C@]12C[C@H](CC(=O)NCc3cccc(C(F)(F)F)c3)C(=O)N(Cc3ccc4c(c3)OCO4)C1=C[C@H](COCc1ccccc1)O[C@@H]2C`, the activation was 1.05%.

On to `CCC(c1nc2ccccc2[nH]1)n1c(=O)c(-c2cccs2)nc2ccccc21` (stereo not given), for which the activation was 1.53%.

For the molecule `S=C(c1ccc(-c2ccccc2)o1)N1CCCCC1`, the activation is 19.9% (active).

Take `COc1ccc2nc3n(c(=O)c2c1)-c1ccc(Cl)cc1C(=O)NC3Cc1ccccc1` (stereo not given): the activation is -2.62%.

With `CCn1c(C)nc2cc(C(=O)NNS(=O)(=O)c3ccc(C)cc3C)ccc21`, the activation is -0.8%.

For `Cc1[nH]c2ccccc2c1CC(=O)Nc1ccc(Nc2cccnc2)c(-c2cccc(Cl)c2)c1`, the activation is -1.25%.

Regarding `CCCNC(=O)Nc1ccc2c(c1)C(=O)N(C)[C@H]1CC[C@H](CC(=O)NCC3CCCCC3)O[C@@H]1CO2`, the activation was 2.46%.

For the molecule `Cc1sc2nc(SCC(=O)c3ccc(O)c(O)c3)n(Cc3ccco3)c(=O)c2c1C`, the activation is -0.58%.

For the molecule `Cc1ccccc1C(=O)N[C@H](C(=O)N1CCC[C@H]1C(=O)NCc1ccccc1)C(C)C`, the activation was -1.35%.

For `O=C1[C@@H](c2ccccc2)[C@@H](c2ccccc2)N1c1ccccc1`, the activation is -0.47%.

On to `CC(CCN1CCC(C(O)(c2ccccc2)c2ccccc2)CC1)Oc1ccc(C(F)(F)F)cc1` (stereo not given), for which the activation was 0.45%.

Take `CSCCNC(=O)c1ccc2nc(Cc3ccccc3F)oc2c1`: the activation is 10.5% (active).

In the case of `COC(=O)c1cc2c(c3c4ccccc4n(S(=O)(=O)c4cccc(C)c4)c13)C(=O)N(Cc1ccccc1)C2`, the activation is 0.97%.

On to `Cc1ccc(NC(=O)N2c3ccccc3SC2c2ccco2)c(C)c1` (stereo not given), for which the activation is -2.03%.

For the molecule `CCCCn1nc(C(=O)N2CCc3ccccc32)c2ccccc2c1=O`, the activation was -0.16%.

In the case of `Cc1cc(Br)ccc1NC(=S)NC1CCCC1`, the activation is 1.25%.

Regarding `C=CCn1c(SCC(N)=O)nnc1-c1ccccc1OC`, the activation was -1.84%.

For `CC(=NNC(N)=O)c1ccc(Cl)c(-n2cccc2)c1`, the activation was 1.64%.

Take `CCOc1cc(C(=O)N2CCc3cc(OC)c(OC)cc3C2)ccc1OC(F)F`: the activation was -2.99%.

As for `Cc1ccccc1Nc1nc(N)nc(CSc2nnc3ccccn23)n1`, the activation is -2.26%.

`CC(CNC(=O)c1ccc(Br)o1)NC(=O)c1ccc(Br)o1` (stereo not given): the activation is -3.41%.

Turning to `CC(C)CSc1nnc(-c2cccnc2)n1Cc1ccccc1`, the activation was 0.98%.

As for `COC(=O)[C@]12C[C@H](CC(=O)NCc3cccs3)C(=O)N(CCc3ccc(OC)c(OC)c3)C1=C[C@H](C(C)C)O[C@@H]2C1CC1`, the activation is 1.93%.

Consider `O=C(NCC1CC1)c1onc(CSc2ccccc2)c1C(=O)NCC1CC1`, for which the activation is 1.09%.

Turning to `Cc1ccc2nc(-c3ccc(SCC(=O)Nc4cc(C)on4)nc3)[nH]c2c1`, the activation was 15.3% (active).

As for `Nc1ccn([C@@H]2O[C@H](C(=O)N[C@H]3CCCCNC3=O)[C@@H](O)[C@H]2O)c(=O)n1`, the activation is 0.25%.

With `Cc1c(Cl)c([N+](=O)[O-])nn1Cc1ccc(C(=O)N/N=C\c2cc(Cl)ccc2O)o1`, the activation was 0.23%.

On to `O=C(Nc1nnc(SCc2c(Cl)cccc2Cl)s1)C1CCCO1` (stereo not given), for which the activation was 3.2%.

Regarding `Cc1ccc(CSc2nnc(SCC(=O)NN=Cc3cc(Br)ccc3F)s2)cc1`, the activation is 6.25%.

(Values after PubChem BioAssay AID687014 (The Scripps Research Institute Molecular Screening Center, 2013).)
